By viability is commonly meant a read-out of living cells in per cent, often relative to untreated cells.

Several values for one entry are separate records, joined by “and”; a condition that tells them apart may be missing. Equal values may be shown once. Results filed as inconclusive are left out. Values without a mark were called inactive. Activity calls are given as the source filed them. Calls come from the whole dose curve; as a rule, active = well fitted curve in the direction sought with a large enough effect; inconclusive = small, poorly fitted or top-dose-only effect, or another doubt; inactive = no such curve, though single readings can be large; an effect the other way counts as inactive or inconclusive.

The record followed here is PubChem BioAssay (NCATS).

The target in experiment [1] is Cellular tumor antigen p53 (Homo sapiens) (UniProt P04637). The experiment is described as follows: Primary qHTS for small molecule compounds that upregulate eGFP-tagged delta133p53alpha (in N-terminal) cells. (AID 2060322).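 For activation: cells pre-induced with doxycycline then dosed without doxycycline; series mostly up to about 56 µM; 0% = DMSO vehicle and 100% = reference activator.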 Note: nearly all actives have a fitted effect of over 75% in size. Note: potency is the fitted concentration of half-maximal effect. The note with it: NCI-H358 eGFP-delta133p53alpha fluorescence, 24 h; activation: active compounds read high. The method in brief:
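NCI-H358 cells pre-induced 24 h with 10 ng/ml doxycycline for eGFP-delta133p53alpha, plated dox-free and exposed 24 h at 37C to titrated compounds. Fixed, Hoechst-stained; gated GFP peak intensity by laser scanning cytometry, normalized to DMSO (0%) and 57.5 uM 5-azacytidine (100%).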

The target of experiment [2] is Aldehyde dehydrogenase, mitochondrial (Homo sapiens) (UniProt P05091). The experiment is described as follows: qHTS for Inhibitors of the Aldehyde Dehydrogenase Family (ALDH2) Primary screen (AID 2061308).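 Note: plate controls were vehicle for no effect and reference inhibitor for full effect; nearly all actives have a fitted effect of over 55% in size.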 A general note: Quantitative high-throughput screening tests each substance at several concentrations.
Experiment [3] can be described thus: BET inhibitor-based combinations targeting novel dependencies in MECOM-rearranged (r) AML: SET-2 cell line (AID 2202231).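 For viability: plate controls were DMSO treated cells for no effect and wells without cells for full effect.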 Note: nearly all actives have a fitted effect of over 35% in size. Note: potency is the fitted concentration of half-maximal effect. The note with it: SET-2 AML cells viability, CellTiter-Glo luminescence, 48 h; viability: active compounds read low, concentration not given here. The method in brief:
(§1)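 AML cell lines seeded at 500 cells/well, treated with 11-point dose curves for 48 h. Viability by CellTiter-Glo luminescence, normalised to DMSO and empty wells; activity expressed as AUC and per-cell-line Z-transformed AUC.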
In general terms: ATP-based viability assays read luminescence as a measure of living cells.

A short description of experiment [4]: BET inhibitor-based combinations targeting novel dependencies in MECOM-rearranged (r) AML: OCI-AML3 cell line (AID 2202232). Note: nearly all actives have a fitted effect of over 35% in size. Note: potency is the fitted concentration of half-maximal effect. The note with it: Potency: OCI-AML3 viability. The method in brief: as §1
Experiment [5] is described as follows: BET inhibitor-based combinations targeting novel dependencies in MECOM-rearranged (r) AML: MV-4-11 cell line (AID 2202233). Note: potency is the fitted concentration of half-maximal effect; nearly all actives have a fitted effect of over 45% in size. Put shortly:
(§2)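 Cells at 500/well were exposed for 48 hr to MIPE v5.0 drugs as 11-point dose curves. Viability was read by CellTiter-Glo luminescence and normalized to DMSO and empty-well controls. Activity was expressed as AUC and per-cell-line Z-AUC.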

The nature of experiment [6]: BET inhibitor-based combinations targeting novel dependencies in MECOM-rearranged (r) AML: HNT-34 cell line (AID 2202234). Note: nearly all actives have a fitted effect of over 35% in size. Note: potency is the fitted concentration of half-maximal effect. The method in brief: as §2
A short description of experiment [7]: BET inhibitor-based combinations targeting novel dependencies in MECOM-rearranged (r) AML: AML-194 cell line (AID 2202237; note: nearly all actives have a fitted effect of over 40% in size; note: potency is the fitted concentration of half-maximal effect). The method in brief: as §1
Experiment [8] can be described thus: BET inhibitor-based combinations targeting novel dependencies in MECOM-rearranged (r) AML: UCSD-AML1 cell line (AID 2202235). Note: nearly all actives have a fitted effect of over 40% in size. Note: potency is the fitted concentration of half-maximal effect. The method in brief: as §2
A short description of experiment [9]: BET inhibitor-based combinations targeting novel dependencies in MECOM-rearranged (r) AML: AML-191 cell line (AID 2202236; note: nearly all actives have a fitted effect of over 35% in size; note: potency is the fitted concentration of half-maximal effect). Put shortly:
as §1

The target in experiment [10] is Retinaldehyde dehydrogenase 3 (Homo sapiens) (UniProt P47895). The experiment in a line: qHTS for Inhibitors of the Aldehyde Dehydrogenase Family (ALDH1A3) Confirmatory screens (AID 2061311). Note: nearly all actives have a fitted effect of over 60% in size. Note: potency is the fitted concentration of half-maximal effect.
Experiment [11] has as its target Retinal dehydrogenase 2 (Homo sapiens) (UniProt O94788). The experiment is described as follows: qHTS for Inhibitors of the Aldehyde Dehydrogenase Family (ALDH1A2) Confirmation screens (AID 2061314). Note: potency is the fitted concentration of half-maximal effect; nearly all actives have a fitted effect of over 65% in size.
Experiment [12] deals with Retinaldehyde dehydrogenase 3 (Homo sapiens) (UniProt P47895). The experiment is described as follows: qHTS for Inhibitors of the Aldehyde Dehydrogenase Family (ALDH1A3) Validation screen (AID 2061312). Note: potency is the fitted concentration of half-maximal effect; nearly all actives have a fitted effect of over 45% in size.
Experiment [13] has the same target. The experiment is described as follows: qHTS for Inhibitors of the Aldehyde Dehydrogenase Family (ALDH1A3) Primary screen (AID 2061315). Note: potency is the fitted concentration of half-maximal effect.
The target of experiment [14] is Aldehyde dehydrogenase 1A1 (Homo sapiens) (UniProt P00352). The experiment in a line: qHTS for Inhibitors of the Aldehyde Dehydrogenase Family (ALDH1A1) Confirmatory screens (AID 2061316). Note: potency is the fitted concentration of half-maximal effect; nearly all actives have a fitted effect of over 65% in size.

Sequence of Cellular tumor antigen p53 (Homo sapiens) (P04637 whole entry, looked up): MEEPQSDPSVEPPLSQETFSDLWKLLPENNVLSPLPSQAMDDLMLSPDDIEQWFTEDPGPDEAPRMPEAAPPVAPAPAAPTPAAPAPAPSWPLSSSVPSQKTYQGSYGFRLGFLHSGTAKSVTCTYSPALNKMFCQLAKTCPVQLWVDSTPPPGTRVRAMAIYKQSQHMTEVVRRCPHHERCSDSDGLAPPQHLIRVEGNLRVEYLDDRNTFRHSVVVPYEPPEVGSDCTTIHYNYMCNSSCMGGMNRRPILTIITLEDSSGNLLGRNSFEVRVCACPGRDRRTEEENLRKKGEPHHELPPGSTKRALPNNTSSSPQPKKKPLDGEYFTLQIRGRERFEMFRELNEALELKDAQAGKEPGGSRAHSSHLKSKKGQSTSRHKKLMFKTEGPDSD

In the case of `FC(F)c1nc2ccccc2n1-c1nc(N2CCOCC2)nc(N2CCOCC2)n1`, the activation in experiment [1] is 43.2% and 24.1%. For the same compound, the Potency entry in experiment [2] is “inactive”. For the same compound, the Potency is 3.72 µM (active) in experiment [3], 0.235 µM (active) in experiment [4] and 0.209 µM (active) in [5].
`c1nc2nc(Nc3ccc(N4CCOCC4)cc3)nc(NC3CCCCC3)c2[nH]1`: in [1], the activation is -34%. In addition, the Potency result in [2] is “inactive”. For the same compound, the Potency in experiment [5] was 0.372 µM (active); in experiment [6], 1.48 µM (active); in experiment [7] it was 2.63 µM (active).
`CCCCOc1ccc(C(=O)Nc2ccc(F)cc2F)cc1`: the activation in [1] was -9.74% and -2.39%. Also, the Potency entry in experiment [2], in experiment [4], in experiment [6], in [8], in experiment [9] and in experiment [7] was “inactive” in each case. In experiment [3], the viability is 103%.
With `CCCS(=O)c1ccc2nc(NC(=O)OC)[nH]c2c1` (configuration not stated), the activation in [1] is -21.8% and -4.96%. Besides, the Potency result in experiment [2] is “inactive”. Further, the Potency in experiment [4] was 26.3 µM (active); in [5], 23.5 µM (active); in experiment [6], 13.2 µM (active); in experiment [9], 8.33 µM (active); in [7], 11.8 µM (active).
With `COc1cc(N2CCC(N)CC2)ccc1Nc1ncc(Cl)c(-c2c[nH]c3ccccc23)n1`, the Potency in experiment [1] is 26.9 µM (active); in experiment [4], 5.9 µM (active); in experiment [5] it was 0.0661 µM (active); in experiment [6], 1.32 µM (active); in experiment [8], 1.48 µM (active); in experiment [9], 8.33 µM (active). For the same compound, in experiment [7], the Potency is 10.5 µM (active). In [2], the Potency entry was “inactive”.
In the case of `COc1cc(O)c2c(c1)/C=C/C[C@H](O)[C@H](O)C(=O)/C=C\C[C@H](C)OC2=O`, the Potency is 10.7 µM (active) in experiment [1], 5.04 µM (active) in experiment [10] and 5.04 µM (active) in [11].
`C=CC(=O)Nc1cccc(Oc2nc(Nc3ccc(N4CCN(C)CC4)cc3OC)ncc2Cl)c1`: the Potency was 19.3 µM (active) and 30.1 µM (active) in experiment [1]; 20.9 µM (active) in experiment [3]; 10.5 µM (active) in [4]; 4.68 µM (active) in [5]; 9.34 µM (active) in experiment [6]; 14.8 µM (active) in [9]. Also, the Potency in experiment [7] was 16.6 µM (active). Besides, the Potency result in [2] is “inactive”.
`O=C1OCc2cc3cccc(O[C@@H]4O[C@H](CO)[C@@H](O)[C@H](O)[C@H]4O)c3c(O)c21`: the activation in [1] is -11.5%. Further, the Potency in [10] was 13.9 µM (active).
For the compound `Cc1csc(N(C(=O)CSc2ccc(-c3ccccc3)nn2)C2CC2)n1`, the activation in [1] was 10.5%. Moreover, the Potency in [12] was 2.82 µM (active).
Turning to `O=C(/C=C/c1cccc(S(=O)(=O)Nc2ccccc2)c1)NO`, the Potency in experiment [1] is 5.44 µM (active); in [3], 0.263 µM (active); in experiment [4], 0.742 µM (active); in [5] it was 0.296 µM (active); in experiment [6], 0.934 µM (active); in [8] it was 0.742 µM (active). For the same compound, the values for the Potency in experiment [9] and in experiment [7] were 0.934 µM (active) and 1.05 µM (active), respectively. In addition, in experiment [2], the Potency result is “inactive”.
Consider `C=C1CCC2C(C)(COC(C)=O)CCCC2(C)C1CCC(C)CC(=O)O` (configuration not stated), for which the activation in [1] is -12.2%. The Potency result in [10] and in [13] was “inactive” throughout.
`Cc1cc2c(N3CCCC3)nc(N3CCCC3)nc2n1C`: the activation in experiment [1] was -16.7%. The Potency was 14.2 µM (active) in experiment [10] and 11.3 µM (active) in experiment [14]. Besides, in experiment [13], the Potency result was “inactive”.
`Cc1ccc([N+](=O)[O-])cc1S(=O)(=O)N(C)/N=C/c1cnc2ccc(Br)cn12`: the Potency in experiment [1] is 0.213 µM (active); in experiment [3] it was 0.166 µM (active); in experiment [4] it was 0.235 µM (active); in experiment [5] it was 0.0417 µM (active); in experiment [6] it was 0.166 µM (active); in [9], 0.166 µM (active). Also, the Potency in [7] was 0.186 µM (active). For the same compound, in experiment [2], the Potency entry is “inactive”.
Take `COc1cc(N2CCN(C)CC2)ccc1Nc1nccc(-c2cn(C)c3cnccc23)n1`: the Potency in experiment [1] is 26.9 µM (active); in experiment [3], 20.9 µM (active); in experiment [4], 14.8 µM (active); in [5] it was 0.372 µM (active); in experiment [6], 13.2 µM (active); in experiment [8], 6.61 µM (active). In addition, the Potency in experiment [9] was 13.2 µM (active); in [7], 14.8 µM (active). Also, in [2], the Potency entry is “inactive”.
Take `CN1CCc2c(n(Cc3ccc(C(=O)NO)cc3)c3ccccc23)C1`: the activation in [1] was 23.6%. In addition, the Potency entry in experiment [2] and in experiment [8] was “inactive” throughout. The Potency in experiment [5] is 20.9 µM (active).
Turning to `CC1=C(C(=O)OC2CCCCC2)C(c2ccc([N+](=O)[O-])cc2)C2=C(CC(C)(C)CC2=O)N1` (configuration not stated), the activation in experiment [1] is 7.16%. Moreover, the Potency in experiment [10] is 2.25 µM (active); in [12] it was 5.62 µM (active); in [13], 7.08 µM (active); in experiment [14] it was 10.1 µM (active).
Regarding `N#C/C(=C\c1ccc(O)c(O)c1)C(=O)Nc1ccccc1`, the activation in experiment [1] was -12.1%. The Potency in [10] was 2.25 µM (active).
